{"source": "PubChem BioAssay AID642", "about": "(Vanderbilt High Throughput Screening Facility, 2007)", "note": "About 2,000 (91%) of roughly 2,200 compounds were called active.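 Rule for the calls: active = luminescence in either of two replicates above the same-plate mean plus 3 SD of the low-dose dopamine control; inactive = the rest.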 So high a share suggests a set chosen from earlier hits. These entries were drawn from the full list.", "data": [{"molecular_target": "D(1A) dopamine receptor (Homo sapiens) (UniProt P21728)", "sequence (P21728 whole entry, looked up)": "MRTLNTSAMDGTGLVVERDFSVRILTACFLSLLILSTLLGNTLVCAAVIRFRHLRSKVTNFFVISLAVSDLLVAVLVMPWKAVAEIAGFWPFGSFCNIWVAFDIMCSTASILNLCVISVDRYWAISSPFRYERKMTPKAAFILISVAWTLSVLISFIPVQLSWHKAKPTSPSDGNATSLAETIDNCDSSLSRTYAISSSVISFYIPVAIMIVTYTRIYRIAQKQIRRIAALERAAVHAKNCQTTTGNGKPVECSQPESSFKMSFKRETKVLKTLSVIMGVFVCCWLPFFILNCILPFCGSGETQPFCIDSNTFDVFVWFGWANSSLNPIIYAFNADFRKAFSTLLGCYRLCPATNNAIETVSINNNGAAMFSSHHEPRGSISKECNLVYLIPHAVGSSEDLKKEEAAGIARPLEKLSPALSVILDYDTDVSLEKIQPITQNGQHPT", "assay": "potentiation of dopamine EC30 D1 response – cell-based, HEK293 D1, CRE-luciferase, duplicate, confirmation (AID 642)", "settings": "at 10 µM, hits give high values", "values": [{"smiles": "CCC(=NCc1ccco1)c1c(O)n(Cc2ccccc2)c(=O)[nH]c1=O", "luminescence": "18900 (active)"}]}]}
